Experimental data from PubChem BioAssay (NCATS).
Records with an inconclusive call do not appear. Active and inactive are the calls of the source. The call rests on the fitted dose curve; in most records, active means well fitted curve in the direction sought with a large enough effect; inconclusive means small, poorly fitted or top-dose-only effect, or another doubt; inactive means no such curve, though single readings can be large; an effect the other way counts as inactive or inconclusive.

Tests used:
[1] = MultiTox-Fluor Cytotoxicity Assay - LYMP1-002 - Dead Cells (AID 960); settings: LYMP1-002 lymphoblastoid cells, dead-cell protease fluorescence; series mostly up to 46.1 µM; further: nearly all actives have a fitted effect of over 60% in size
In short: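 Dead-cell fluorescence (Ex/Em 485/520) after 16 h compound exposure at 37 C of LYMP1-002 lymphoblastoid cells in complete medium; AC50 by Hill equation, with data scaled between DMSO and 15 uM tetraoctylammonium bromide.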

[2] = MultiTox-Fluor Cytotoxicity Assay - LYMP1-003 - Dead Cells (AID 961); settings: LYMP1-003 lymphoblastoid cells, dead-cell protease fluorescence; series mostly up to 92.2 µM; further: nearly all actives have a fitted effect of over 70% in size
In short: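 LYMP1-003 human lymphoblastoid cells (2500/well) exposed to compound 16 h at 37 C in complete medium; dead-cell protease read with bis-AAF-R110 fluorescence (Ex/Em 485/520) after 60 min at room temperature. Normalized to DMSO and 15 uM tetraoctylammonium bromide; AC50 from Hill fit.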

[3] = MultiTox-Fluor Cytotoxicity Assay - LYMP1-003 - Live Cells (AID 962); settings: LYMP1-003 lymphoblastoid cells, MultiTox-Fluor live-cell protease fluorescence; series mostly up to 92.2 µM;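 further: cytotoxic hits lower the live-cell protease signal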
In short: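 Live-cell protease activity (GF-AFC substrate, 405/510 nm, 60 min at room temperature) after 16 h, 37 C compound exposure of human lymphoblastoid LYMP1-003 cells; concentration-response fitted to the Hill equation for AC50.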

[4] = Cell Viability - LYMP1-003 - Assay at 24 hr (AID 963); settings: LYMP1-003 lymphoblastoid cell viability; series mostly up to 92.2 µM
In short: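 Concentration-response qHTS: ATP loss measured by CellTiter-Glo luminescence after 24 h compound exposure at 37 C. Cells were LYMP1-003 human lymphoblastoid, 2500 per well. AC50 derived via standard Hill equation modeling.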

[5] = Cell Viability - LYMP1-003 - Assay at 40 hr (AID 964); settings: LYMP1-003 lymphoblastoid viability; series mostly up to 92.2 µM; further: nearly all actives have a fitted effect of over 60% in size
In short: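 Viability is taken as cellular ATP, read by CellTiter-Glo luminescence after 40 h of compound exposure at 37 C. Cells: human lymphoblastoid line LYMP1-003 at 2500/well; AC50 values derived by Hill-equation fitting of concentration-response data.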

[6] = Cell Viability - LYMP2-003 (AID 965); settings: LYMP2-003 lymphoblastoid cell viability; series mostly up to 92.2 µM;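 further: cells exposed to compounds for 24 h before reading; nearly all actives have a fitted effect of over 50% in size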
In short: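 CellTiter-Glo luminescence quantified ATP loss after 24 h compound treatment of LYMP2-003 lymphoblastoid cells at 37 C. Titration series were fitted with the standard Hill equation to give AC50.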

[7] = Cell Viability - LYMP2-004 (AID 966); settings: LYMP2-004 lymphoblastoid cell viability, qHTS; series mostly up to 92.2 µM; further: nearly all actives have a fitted effect of over 65% in size
In short: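 AC50 values come from Hill modelling of concentration-dependent loss of intracellular ATP, measured by CellTiter-Glo luminescence. Human LYMP2-004 lymphoblastoid cells (2500/well) were exposed to compound for 24 h at 37 C.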

[8] = Cell Viability - LYMP2-005 (AID 967); settings: LYMP2-005 lymphoblastoid cell viability; series mostly up to 92.2 µM
In short: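 LYMP2-005 human lymphoblastoid cells (2500/well) were treated with compounds for 24 h at 37 C. Intracellular ATP was then measured by CellTiter-Glo luminescence after 30 min at room temperature. AC50 values came from Hill-equation fits of qHTS concentration-response data.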

[9] = Cell Viability - LYMP2-009 (AID 968); settings: LYMP2-009 lymphoblastoid cell viability; series mostly up to 92.2 µM; further: nearly all actives have a fitted effect of over 55% in size
[10] = target: Alpha-galactosidase (Coffea arabica) (UniProt Q42656); experiment: Counterscreen for Glucocerebrosidase Inhibitors: qHTS Assay for Coffee Bean alpha-Galactosidase at pH 4.5 (AID 957); settings: purified coffee bean alpha-galactosidase, fluorogenic substrate; series mostly up to 76.9 µM
Sequence of Alpha-galactosidase (Coffea arabica) (Q42656 whole entry, looked up): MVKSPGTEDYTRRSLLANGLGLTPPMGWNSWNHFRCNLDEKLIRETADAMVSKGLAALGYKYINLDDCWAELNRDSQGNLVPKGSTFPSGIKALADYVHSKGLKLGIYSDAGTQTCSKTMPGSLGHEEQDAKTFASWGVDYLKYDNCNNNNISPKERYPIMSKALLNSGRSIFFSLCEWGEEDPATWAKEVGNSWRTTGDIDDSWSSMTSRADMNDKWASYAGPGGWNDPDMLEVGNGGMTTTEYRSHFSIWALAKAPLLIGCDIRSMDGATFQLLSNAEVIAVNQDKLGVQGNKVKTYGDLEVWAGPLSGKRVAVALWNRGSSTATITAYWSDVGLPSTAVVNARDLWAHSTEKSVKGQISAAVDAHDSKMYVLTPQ
In short: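 Fluorogenic qHTS at pH 4.5 (citrate buffer with Tween-20): 2 nM enzyme, 80 uM 4-MU-alpha-galactoside substrate, compound titrated 0.7 nM to 77 uM, 20 min room temperature. Glycine/NaOH stop; 4-MU read Ex 365/Em 440; Hill-equation AC50 against no-enzyme and enzyme controls.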

Measured: Potency

O=C(O)COc1ccccc1
not listed: [10]
inactive: all other assays above

C=CC(=O)NCNC(=O)C=C
not listed: [10]
inactive: all other assays above

COc1ccc2c(c[n+](C)c3c4cc5c(cc4ccc23)OCO5)c1OC
inactive: [10]

O=S(=O)(c1ccc(Cl)cc1)c1ccc(Cl)cc1
not listed: [10]
inactive: all other assays above

Cc1cc(O)ccc1Cl
not listed: [10]
inactive: all other assays above

CCCCC(CC)COC(=O)c1ccccc1C(=O)OCC(CC)CCCC (centres undefined)
not listed: [1] | [10]
inactive: all other assays above

O=[N+]([O-])c1cc([N+](=O)[O-])c2ccccc2c1
not listed: [10]
inactive: all other assays above

CNCCc1c[nH]c2ccc(O)cc12
inactive: [10]

C[C@]12C[C@H](O)[C@H]3[C@@H](CCC4=CC(=O)CC[C@@]43C)[C@@H]1CC[C@@H]2C(=O)CO
inactive: [10]

CCOP(=O)(NC(C)C)Oc1ccc(SC)c(C)c1 (centres undefined)
not listed: [10]
inactive: all other assays above

CN(C)[C@@H]1C(=O)C(C(N)=O)=C(O)[C@@]2(O)C(=O)C3=C(O)c4c(O)cccc4[C@@](C)(O)[C@H]3[C@H](O)[C@@H]12
not listed: [10]
inactive: all other assays above
